# Measured values from article PMC7862700, “An all-to-all approach to the identification of sequence-specific readers for epigenetic DNA modifications on cytosine”.
# Legend:
# Assay in all cases: DAPPL (digital affinity profiling via proximity ligation, sequencing); 10 mM Tris-HCl pH 7.5, 50 mM NaCl, 1 mM DTT, 4% glycerol, room temperature, 30 min; GST-TFs on glutathione beads, 16-mer random dsDNA library, 0.1% formaldehyde crosslink after washing; high values mean tight binding
# FLI1 = molecular target: T1, FLI1 (Homo sapiens, UniProt Q01543 1-452); settings: protein: recombinant; tags: N-terminal GST; dsDNA, one strand shown
# T1 sequence: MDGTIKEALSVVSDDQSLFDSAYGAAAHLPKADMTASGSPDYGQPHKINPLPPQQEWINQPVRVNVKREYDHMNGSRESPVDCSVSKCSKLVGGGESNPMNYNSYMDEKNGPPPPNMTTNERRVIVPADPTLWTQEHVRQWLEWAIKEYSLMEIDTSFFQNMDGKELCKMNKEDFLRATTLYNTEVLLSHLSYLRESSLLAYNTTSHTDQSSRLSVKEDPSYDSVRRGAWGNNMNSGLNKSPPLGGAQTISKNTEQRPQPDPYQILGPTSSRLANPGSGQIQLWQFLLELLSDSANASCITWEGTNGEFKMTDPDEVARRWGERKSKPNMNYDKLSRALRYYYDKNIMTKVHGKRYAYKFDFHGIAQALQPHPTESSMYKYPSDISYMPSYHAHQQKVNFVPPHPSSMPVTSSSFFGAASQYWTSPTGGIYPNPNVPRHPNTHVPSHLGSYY
# Method in brief: (§1)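 GST fusions of human transcription factors were expressed in yeast and captured with glutathione beads. Once given DNA barcodes and pooled alongside a tag-only sample, they were incubated for 30 min at room temperature with 200 nmole of a random double-stranded 16-mer DNA library in Tris/NaCl/DTT/glycerol buffer, then washed, crosslinked (0.1% formaldehyde), proximity-ligated, PCR-amplified and sequenced on an Illumina NextSeq500. The binding signal of each hexamer is its read frequency for a factor divided by its frequency for the tag-only sample.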
# ELK1 = molecular target: T2, ELK1 (Homo sapiens, UniProt P19419 1-428); settings: protein: recombinant; tags: N-terminal GST; dsDNA, one strand shown
# T2 sequence: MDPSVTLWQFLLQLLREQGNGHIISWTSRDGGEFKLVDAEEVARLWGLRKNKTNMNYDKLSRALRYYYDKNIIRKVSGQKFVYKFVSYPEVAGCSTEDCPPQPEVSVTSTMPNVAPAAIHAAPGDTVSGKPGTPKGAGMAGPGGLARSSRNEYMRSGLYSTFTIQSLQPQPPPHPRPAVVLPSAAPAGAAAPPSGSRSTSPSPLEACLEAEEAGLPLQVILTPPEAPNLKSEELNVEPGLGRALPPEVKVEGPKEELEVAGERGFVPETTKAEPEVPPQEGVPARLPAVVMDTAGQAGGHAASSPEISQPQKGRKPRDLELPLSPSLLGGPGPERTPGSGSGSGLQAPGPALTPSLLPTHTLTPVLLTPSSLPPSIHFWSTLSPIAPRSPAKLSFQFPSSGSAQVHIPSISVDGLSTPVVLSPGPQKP
# Method in brief: as §1
# GABPA = molecular target: T3, GABPA (Homo sapiens, UniProt Q06546 1-454); settings: protein: recombinant; tags: N-terminal GST; dsDNA, one strand shown
# T3 sequence: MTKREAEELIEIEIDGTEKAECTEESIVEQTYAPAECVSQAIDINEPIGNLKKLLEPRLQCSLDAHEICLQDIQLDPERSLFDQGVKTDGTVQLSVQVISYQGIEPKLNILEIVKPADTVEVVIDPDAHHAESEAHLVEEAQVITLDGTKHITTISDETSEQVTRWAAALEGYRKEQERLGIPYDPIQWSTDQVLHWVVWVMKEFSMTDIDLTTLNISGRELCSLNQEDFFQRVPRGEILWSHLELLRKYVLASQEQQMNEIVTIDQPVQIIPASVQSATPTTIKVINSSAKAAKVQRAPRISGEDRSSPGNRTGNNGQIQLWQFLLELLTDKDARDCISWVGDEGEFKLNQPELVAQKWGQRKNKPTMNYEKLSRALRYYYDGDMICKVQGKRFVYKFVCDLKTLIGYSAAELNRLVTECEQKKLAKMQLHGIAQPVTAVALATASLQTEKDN
# Method in brief: as §1
# ERG = molecular target: T4, ERG (Homo sapiens, UniProt P11308 1-479); settings: protein: recombinant; tags: N-terminal GST; dsDNA, one strand shown
# T4 sequence: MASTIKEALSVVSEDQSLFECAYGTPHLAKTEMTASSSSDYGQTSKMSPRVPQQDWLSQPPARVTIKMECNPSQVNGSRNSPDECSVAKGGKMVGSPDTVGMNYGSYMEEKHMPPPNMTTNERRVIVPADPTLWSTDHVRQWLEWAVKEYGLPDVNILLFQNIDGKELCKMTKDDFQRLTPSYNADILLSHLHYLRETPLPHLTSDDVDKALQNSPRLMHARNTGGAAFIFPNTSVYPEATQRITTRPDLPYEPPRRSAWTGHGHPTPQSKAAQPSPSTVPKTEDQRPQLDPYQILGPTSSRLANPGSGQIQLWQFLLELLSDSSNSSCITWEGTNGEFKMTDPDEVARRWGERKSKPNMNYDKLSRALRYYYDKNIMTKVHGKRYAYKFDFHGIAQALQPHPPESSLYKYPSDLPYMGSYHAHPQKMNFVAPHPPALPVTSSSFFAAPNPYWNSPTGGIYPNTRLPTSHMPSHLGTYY
# Method in brief: as §1
# ELF1 = ELF1 (Homo sapiens, UniProt P32519 1-619); settings: protein: recombinant; tags: N-terminal GST; dsDNA, one strand shown
# Chain of ELF1 (P32519 whole entry): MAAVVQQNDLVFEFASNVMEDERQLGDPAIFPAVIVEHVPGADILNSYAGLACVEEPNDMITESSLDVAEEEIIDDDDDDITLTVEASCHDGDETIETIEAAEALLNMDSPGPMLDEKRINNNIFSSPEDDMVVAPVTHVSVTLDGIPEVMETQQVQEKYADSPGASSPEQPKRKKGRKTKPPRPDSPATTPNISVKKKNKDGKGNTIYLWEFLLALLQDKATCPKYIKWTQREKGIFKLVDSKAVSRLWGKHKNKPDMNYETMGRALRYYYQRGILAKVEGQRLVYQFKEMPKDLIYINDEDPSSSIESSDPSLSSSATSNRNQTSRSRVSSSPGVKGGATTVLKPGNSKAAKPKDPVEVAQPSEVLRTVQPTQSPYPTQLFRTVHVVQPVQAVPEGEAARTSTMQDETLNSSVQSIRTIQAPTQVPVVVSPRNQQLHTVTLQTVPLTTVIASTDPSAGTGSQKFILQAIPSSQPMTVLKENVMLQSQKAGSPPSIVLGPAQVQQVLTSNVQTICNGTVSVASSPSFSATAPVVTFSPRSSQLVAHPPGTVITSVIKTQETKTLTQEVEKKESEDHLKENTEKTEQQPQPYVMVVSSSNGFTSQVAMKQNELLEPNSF
# Method in brief: as §1
# EHF = molecular target: T5, EHF (Homo sapiens, UniProt Q9NZC4 1-300); settings: protein: recombinant; tags: N-terminal GST; dsDNA, one strand shown
# T5 sequence: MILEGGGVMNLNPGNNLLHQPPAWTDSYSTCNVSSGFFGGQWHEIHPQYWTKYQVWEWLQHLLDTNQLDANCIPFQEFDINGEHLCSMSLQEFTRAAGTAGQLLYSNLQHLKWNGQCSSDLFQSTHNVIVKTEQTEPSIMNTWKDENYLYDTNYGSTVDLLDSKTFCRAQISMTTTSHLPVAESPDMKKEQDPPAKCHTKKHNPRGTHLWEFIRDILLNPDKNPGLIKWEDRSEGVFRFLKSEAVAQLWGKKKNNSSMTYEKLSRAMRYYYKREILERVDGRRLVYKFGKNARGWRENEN
# Method in brief: as §1
# SPI1 = SPI1 (Homo sapiens, UniProt P17947 1-270); settings: protein: recombinant; tags: N-terminal GST; dsDNA, one strand shown
# Method in brief: as §1
# SPIB = SPIB (Homo sapiens, UniProt Q01892 1-262); settings: protein: recombinant; tags: N-terminal GST; dsDNA, one strand shown
# Chain of SPIB (Q01892 whole entry): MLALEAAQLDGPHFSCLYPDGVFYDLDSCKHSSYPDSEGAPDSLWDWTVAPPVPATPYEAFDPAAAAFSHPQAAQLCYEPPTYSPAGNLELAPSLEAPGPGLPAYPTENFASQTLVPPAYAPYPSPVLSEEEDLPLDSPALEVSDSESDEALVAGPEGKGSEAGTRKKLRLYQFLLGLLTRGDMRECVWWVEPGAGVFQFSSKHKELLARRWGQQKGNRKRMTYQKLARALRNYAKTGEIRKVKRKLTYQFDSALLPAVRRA
# Method in brief: as §1
# ELK3 = molecular target: T6, ELK3 (Homo sapiens, UniProt P41970 1-407); settings: protein: recombinant; tags: N-terminal GST; dsDNA, one strand shown
# T6 sequence: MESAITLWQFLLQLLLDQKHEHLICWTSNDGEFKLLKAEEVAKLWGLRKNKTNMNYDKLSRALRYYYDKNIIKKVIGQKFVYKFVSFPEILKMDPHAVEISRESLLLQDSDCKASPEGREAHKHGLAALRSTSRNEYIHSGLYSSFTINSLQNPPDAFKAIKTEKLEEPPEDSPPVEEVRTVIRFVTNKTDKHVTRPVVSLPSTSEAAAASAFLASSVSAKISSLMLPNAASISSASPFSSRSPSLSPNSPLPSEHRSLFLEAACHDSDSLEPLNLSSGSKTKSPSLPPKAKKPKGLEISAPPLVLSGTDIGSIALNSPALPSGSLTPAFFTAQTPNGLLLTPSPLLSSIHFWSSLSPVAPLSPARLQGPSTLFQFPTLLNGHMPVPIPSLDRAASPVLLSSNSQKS
# Method in brief: as §1
# FEV = molecular target: T7, FEV (Homo sapiens, UniProt Q99581 1-238); settings: protein: recombinant; tags: N-terminal GST; dsDNA, one strand shown
# T7 sequence: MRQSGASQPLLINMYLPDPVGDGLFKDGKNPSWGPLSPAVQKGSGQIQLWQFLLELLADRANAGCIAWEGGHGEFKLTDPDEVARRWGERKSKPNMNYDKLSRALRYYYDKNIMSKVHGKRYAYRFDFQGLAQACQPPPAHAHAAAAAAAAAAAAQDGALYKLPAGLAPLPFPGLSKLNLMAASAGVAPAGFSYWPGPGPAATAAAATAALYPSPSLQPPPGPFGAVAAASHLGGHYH
# Method in brief: as §1
# ETV5 = ETV5 (Homo sapiens, UniProt P41161 1-510); settings: protein: recombinant; tags: N-terminal GST; dsDNA, one strand shown
# Chain of ETV5 (P41161 whole entry): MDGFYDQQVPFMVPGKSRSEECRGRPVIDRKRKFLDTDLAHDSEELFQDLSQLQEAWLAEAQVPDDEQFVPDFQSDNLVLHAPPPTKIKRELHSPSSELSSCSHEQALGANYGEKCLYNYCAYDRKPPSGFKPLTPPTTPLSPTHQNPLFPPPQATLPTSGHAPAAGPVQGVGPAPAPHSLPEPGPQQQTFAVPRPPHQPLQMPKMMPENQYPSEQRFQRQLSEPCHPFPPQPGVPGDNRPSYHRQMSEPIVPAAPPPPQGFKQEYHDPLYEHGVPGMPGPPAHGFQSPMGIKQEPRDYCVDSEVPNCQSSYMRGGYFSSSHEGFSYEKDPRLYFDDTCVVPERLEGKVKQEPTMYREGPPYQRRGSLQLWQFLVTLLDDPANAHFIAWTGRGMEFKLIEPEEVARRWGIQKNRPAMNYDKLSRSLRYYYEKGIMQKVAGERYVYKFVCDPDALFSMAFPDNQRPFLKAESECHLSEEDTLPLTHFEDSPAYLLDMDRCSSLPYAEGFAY
# Method in brief: as §1
# HSF1 = HSF1 (Homo sapiens, UniProt Q00613 1-529); settings: protein: recombinant; tags: N-terminal GST; chain copies: 3; dsDNA, one strand shown
# Chain of HSF1 (Q00613 whole entry): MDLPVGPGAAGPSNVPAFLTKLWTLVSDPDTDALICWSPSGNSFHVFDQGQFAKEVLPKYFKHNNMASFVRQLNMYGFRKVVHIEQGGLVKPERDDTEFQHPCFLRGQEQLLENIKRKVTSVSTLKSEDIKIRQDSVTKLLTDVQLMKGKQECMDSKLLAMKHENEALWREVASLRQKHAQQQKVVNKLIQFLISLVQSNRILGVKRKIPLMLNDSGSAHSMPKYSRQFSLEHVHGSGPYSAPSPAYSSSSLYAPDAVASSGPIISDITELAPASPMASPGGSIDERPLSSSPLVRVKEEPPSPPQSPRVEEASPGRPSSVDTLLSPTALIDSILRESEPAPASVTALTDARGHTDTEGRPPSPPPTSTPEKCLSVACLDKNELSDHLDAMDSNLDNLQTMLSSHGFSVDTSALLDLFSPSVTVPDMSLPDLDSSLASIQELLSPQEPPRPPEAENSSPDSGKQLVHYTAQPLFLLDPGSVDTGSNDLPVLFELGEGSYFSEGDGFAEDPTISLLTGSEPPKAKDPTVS
# Method in brief: as §1
# SPIC = molecular target: T8, SPIC (Homo sapiens, UniProt Q8N5J4 1-248); settings: protein: recombinant; tags: N-terminal GST; dsDNA, one strand shown
# T8 sequence: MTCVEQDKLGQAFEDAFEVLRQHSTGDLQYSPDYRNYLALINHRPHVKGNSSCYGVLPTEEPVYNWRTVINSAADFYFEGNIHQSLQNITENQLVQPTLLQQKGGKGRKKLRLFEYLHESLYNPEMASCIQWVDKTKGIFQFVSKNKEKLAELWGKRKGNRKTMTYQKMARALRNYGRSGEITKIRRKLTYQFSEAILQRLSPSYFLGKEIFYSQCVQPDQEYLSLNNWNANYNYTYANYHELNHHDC
# Method in brief: as §1
# ELF4 = ELF4 (Homo sapiens, UniProt Q99607 1-663); settings: protein: recombinant; tags: N-terminal GST; dsDNA, one strand shown
# Chain of ELF4 (Q99607 whole entry): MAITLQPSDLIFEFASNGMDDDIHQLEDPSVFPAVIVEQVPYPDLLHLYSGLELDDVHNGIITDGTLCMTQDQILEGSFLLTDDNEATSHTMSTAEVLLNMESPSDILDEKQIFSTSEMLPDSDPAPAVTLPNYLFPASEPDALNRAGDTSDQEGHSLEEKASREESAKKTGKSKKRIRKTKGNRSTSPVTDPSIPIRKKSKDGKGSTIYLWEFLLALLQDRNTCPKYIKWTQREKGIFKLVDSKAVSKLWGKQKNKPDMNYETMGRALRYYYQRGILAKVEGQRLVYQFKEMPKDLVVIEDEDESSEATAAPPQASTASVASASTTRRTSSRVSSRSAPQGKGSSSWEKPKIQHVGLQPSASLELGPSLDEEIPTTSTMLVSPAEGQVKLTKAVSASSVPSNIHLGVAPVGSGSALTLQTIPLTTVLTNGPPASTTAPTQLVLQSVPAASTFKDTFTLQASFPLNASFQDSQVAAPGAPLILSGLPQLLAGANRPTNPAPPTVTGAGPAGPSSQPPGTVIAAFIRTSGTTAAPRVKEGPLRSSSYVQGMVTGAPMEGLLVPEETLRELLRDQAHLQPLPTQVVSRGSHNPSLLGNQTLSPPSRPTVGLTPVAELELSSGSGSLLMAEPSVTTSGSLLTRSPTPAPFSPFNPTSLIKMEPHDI
# Method in brief: as §1
# ELK4 = molecular target: T9, ELK4 (Homo sapiens, UniProt P28324-2 1-405); settings: protein: recombinant; tags: N-terminal GST; dsDNA, one strand shown
# T9 sequence: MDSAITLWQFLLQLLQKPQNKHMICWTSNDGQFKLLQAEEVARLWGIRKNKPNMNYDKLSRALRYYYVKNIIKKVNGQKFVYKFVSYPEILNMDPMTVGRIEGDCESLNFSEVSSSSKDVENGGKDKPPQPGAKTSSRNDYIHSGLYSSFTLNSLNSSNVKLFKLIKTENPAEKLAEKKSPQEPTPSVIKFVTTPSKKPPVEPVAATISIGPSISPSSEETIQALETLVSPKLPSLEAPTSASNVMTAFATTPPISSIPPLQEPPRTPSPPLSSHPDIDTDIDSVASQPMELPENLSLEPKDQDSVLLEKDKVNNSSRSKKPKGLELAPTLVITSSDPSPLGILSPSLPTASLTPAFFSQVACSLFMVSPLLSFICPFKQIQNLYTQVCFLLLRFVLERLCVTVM
# Method in brief: as §1
# ETV2 = molecular target: T10, ETV2 (Homo sapiens, UniProt O00321 1-342); settings: protein: recombinant; tags: N-terminal GST; dsDNA, one strand shown
# T10 sequence: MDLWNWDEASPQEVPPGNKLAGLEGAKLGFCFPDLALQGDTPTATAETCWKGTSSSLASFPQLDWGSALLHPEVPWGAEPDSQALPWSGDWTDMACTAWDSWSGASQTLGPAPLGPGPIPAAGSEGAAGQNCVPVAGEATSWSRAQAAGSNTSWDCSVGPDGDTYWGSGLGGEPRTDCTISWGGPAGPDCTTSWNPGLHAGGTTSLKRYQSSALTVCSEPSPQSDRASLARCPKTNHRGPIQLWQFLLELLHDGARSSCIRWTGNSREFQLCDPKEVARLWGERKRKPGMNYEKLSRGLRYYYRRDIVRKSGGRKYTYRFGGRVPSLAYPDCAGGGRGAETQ
# Method in brief: as §1
# ELF3 = molecular target: T11, ELF3 (Homo sapiens, UniProt P78545 1-371); settings: protein: recombinant; tags: N-terminal GST; dsDNA, one strand shown
# T11 sequence: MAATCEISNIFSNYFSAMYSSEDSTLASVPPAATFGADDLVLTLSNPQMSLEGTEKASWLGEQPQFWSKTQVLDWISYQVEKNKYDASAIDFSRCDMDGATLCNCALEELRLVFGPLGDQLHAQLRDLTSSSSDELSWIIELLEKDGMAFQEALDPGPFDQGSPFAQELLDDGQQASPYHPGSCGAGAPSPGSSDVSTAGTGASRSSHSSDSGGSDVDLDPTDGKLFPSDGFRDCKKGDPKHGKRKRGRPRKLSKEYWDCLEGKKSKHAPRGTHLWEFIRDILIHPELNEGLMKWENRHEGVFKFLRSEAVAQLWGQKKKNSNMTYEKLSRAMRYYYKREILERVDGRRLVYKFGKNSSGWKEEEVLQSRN
# Method in brief: as §1
# CRX = CRX (Homo sapiens, UniProt O43186 1-299); settings: protein: recombinant; tags: N-terminal GST; dsDNA, one strand shown
# Chain of CRX (O43186 whole entry): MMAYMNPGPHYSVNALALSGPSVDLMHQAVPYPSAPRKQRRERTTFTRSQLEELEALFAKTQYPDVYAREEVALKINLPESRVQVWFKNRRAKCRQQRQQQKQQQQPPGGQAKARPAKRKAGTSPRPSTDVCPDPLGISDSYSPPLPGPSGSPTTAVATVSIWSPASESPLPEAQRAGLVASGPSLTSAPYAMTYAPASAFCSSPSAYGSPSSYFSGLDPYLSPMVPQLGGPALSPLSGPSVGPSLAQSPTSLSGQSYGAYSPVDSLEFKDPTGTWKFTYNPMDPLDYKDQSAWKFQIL
# Method in brief: as §1
# ETV1 = ETV1 (Homo sapiens, UniProt P50549 1-477); settings: protein: recombinant; tags: N-terminal GST; dsDNA, one strand shown
# Chain of ETV1 (P50549 whole entry): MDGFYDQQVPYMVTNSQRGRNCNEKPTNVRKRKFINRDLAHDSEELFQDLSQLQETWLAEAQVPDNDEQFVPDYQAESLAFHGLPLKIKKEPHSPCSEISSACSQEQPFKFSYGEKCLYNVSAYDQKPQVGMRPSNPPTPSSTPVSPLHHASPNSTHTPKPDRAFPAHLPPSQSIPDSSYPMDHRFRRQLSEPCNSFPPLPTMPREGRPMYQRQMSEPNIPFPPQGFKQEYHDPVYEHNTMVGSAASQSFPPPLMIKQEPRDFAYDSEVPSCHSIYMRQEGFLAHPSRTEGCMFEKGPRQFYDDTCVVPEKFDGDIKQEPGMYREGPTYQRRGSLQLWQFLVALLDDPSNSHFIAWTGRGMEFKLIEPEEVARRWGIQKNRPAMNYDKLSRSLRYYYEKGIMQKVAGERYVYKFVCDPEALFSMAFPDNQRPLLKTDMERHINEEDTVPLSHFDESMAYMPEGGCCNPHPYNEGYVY
# Method in brief: as §1
sequence,measurement,setting,value
TTTGGG,binding signal,FLI1,"1.27 fold enrichment (6-mer frequency, TF over GST control)"
same,binding signal,ELK1,"1.34 fold enrichment (6-mer frequency, TF over GST control)"
same,binding signal,GABPA,"1.37 fold enrichment (6-mer frequency, TF over GST control)"
same,binding signal,ERG,"1.25 fold enrichment (6-mer frequency, TF over GST control)"
same,binding signal,ELF1,"1.25 fold enrichment (6-mer frequency, TF over GST control)"
same,binding signal,EHF,"1.28 fold enrichment (6-mer frequency, TF over GST control)"
same,binding signal,SPI1,"1.4 fold enrichment (6-mer frequency, TF over GST control)"
same,binding signal,SPIB,"1.18 fold enrichment (6-mer frequency, TF over GST control)"
same,binding signal,ELK3,"1.29 fold enrichment (6-mer frequency, TF over GST control)"
same,binding signal,FEV,"1.31 fold enrichment (6-mer frequency, TF over GST control)"
same,binding signal,ETV5,"1.39 fold enrichment (6-mer frequency, TF over GST control)"
same,binding signal,HSF1,"1.36 fold enrichment (6-mer frequency, TF over GST control)"
same,binding signal,SPIC,"1.16 fold enrichment (6-mer frequency, TF over GST control)"
same,binding signal,ELF4,"1.41 fold enrichment (6-mer frequency, TF over GST control)"
same,binding signal,ELK4,"1.41 fold enrichment (6-mer frequency, TF over GST control)"
same,binding signal,ETV2,"1.42 fold enrichment (6-mer frequency, TF over GST control)"
same,binding signal,ELF3,"1.7 fold enrichment (6-mer frequency, TF over GST control)"
same,binding signal,CRX,"1.57 fold enrichment (6-mer frequency, TF over GST control)"
same,binding signal,ETV1,"1.43 fold enrichment (6-mer frequency, TF over GST control)"
